FMDV inh – foot and mouth disease virus antiviral activity | 410,000 compounds, 1.2% hits | Potency, µM (highest dose often 57.9 µM), for inactives: at the top dose activity change, negative = inhibition, hits mostly inhibitors | AID 1159524 | FMDV antiviral cell-based qHTS; calls by dose curve; tested in HEK293T cells; further: read-out not given here; potency means the concentration at half of the fitted maximal effect; nearly all actives have a fitted effect of over 45% in size
HCMV antiviral – blocks human cytomegalovirus replication; HFF cells, HCMV-luciferase reporter, 72 h; active compounds read low; activity change, negative = inhibition, % at 57.5 µM; 410,000 compounds, 4.5% hits; in the data active means activity change below about -60%; inconclusive means no clear call, values can overlap the other calls; inactive means above about -39%
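Human foreskin fibroblasts infected with luciferase-reporter HCMV at MOI 1 PFU/cell, compounds at two doses. Luciferase measured 72 h post infection; normalized to buffer-only basal and Salinomycin (10uM) controls.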
RE007 growth inh – less growth of the S. pombe RE007 Vpr strain. S. pombe RE007 Vpr strain, BacTiter-Glo ATP luminescence, 24 h. Potency, µM (series often up to 92.2 µM), inactives show at the top dose activity change, negative = less growth, most hits filed as inhibitors. 360,000 compounds, 0.21% hits. AID 651644; active means well fitted falling curve with a large enough effect; inconclusive means small, poorly fitted or top-dose-only effect; inactive means no such curve, though single readings can be large or run the other way; further: potency means the concentration at half of the fitted maximal effect; nearly all actives have a fitted effect of over 50% in size
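Fission yeast strain RE007, carrying one chromosomally integrated HIV-1 vpr copy, was seeded at OD 0.01 in PMG+AL medium with 23 nL pinned compound. After 24 h at 30 °C and 99% humidity, viability was read by BacTiter-Glo luminescence.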
FBPA Giardia inh – Giardia lamblia aldolase inhibition. Potency, µM (titrated, usually from 59.6 µM), inactives show at the highest dose activity, negative = inhibition, hits mostly inhibitors. AID 2451. 290,000 compounds, 0.71% hits. A8B2U2. purified Giardia FBPA; further: potency means the concentration at half of the fitted maximal effect; nearly all actives have a fitted effect of over 55% in size
Target sequence (A8B2U2 whole entry, looked up): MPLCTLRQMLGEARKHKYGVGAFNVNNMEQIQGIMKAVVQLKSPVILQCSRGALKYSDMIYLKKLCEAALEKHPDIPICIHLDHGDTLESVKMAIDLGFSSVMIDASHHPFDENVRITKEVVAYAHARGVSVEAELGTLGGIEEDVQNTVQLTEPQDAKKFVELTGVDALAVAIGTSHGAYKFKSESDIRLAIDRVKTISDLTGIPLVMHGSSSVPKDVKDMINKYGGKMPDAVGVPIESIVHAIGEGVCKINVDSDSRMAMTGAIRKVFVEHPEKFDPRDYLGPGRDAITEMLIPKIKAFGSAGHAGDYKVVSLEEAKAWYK
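Giardia FBPA (40 nM reagent) was preincubated 10 min at RT with compound (up to 57.5 uM final), then substrate plus GAPDH/TPI/NAD/arsenate coupling system with diaphorase/resazurin was added; resorufin fluorescence (525/598 nm) was read after 20 min.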
Sm TGR block – S. mansoni TGR enzyme inhibition; Q962Y6; purified TGR, DTNB reduction, TNB absorbance 405 nm; Potency, µM (series often up to 114 µM), for inactives: at the highest dose activity change, negative = inhibition, most hits filed as inhibitors; 360,000 compounds, 3% hits; further: potency means the concentration at half of the fitted maximal effect; nearly all actives have a fitted effect of over 60% in size
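TGR 20 nM + NADPH 100 uM (dispensed conc.), cpd preinc 15 min RT; start with NADPH (500 uM addition) then DTNB (15 mM addition). Kinetic TNB absorbance, 405 nm filter. Four-parameter Hill fit across titration.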
TbPYK inhibitor – inhibitors of Trypanosoma brucei pyruvate kinase | Q57TT1 | TbPYK enzyme, Kinase-Glo Plus ATP luminescence, 45 min | Potency, µM (top dose mostly 76.8 µM), without a hit: at the top dose activity, negative = inhibition, hits mostly inhibitors | 410,000 compounds, 0.12% hits; further: potency means the concentration at half of the fitted maximal effect; nearly all actives have a fitted effect of over 50% in size
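TbPYK + substrate in 50 mM TEA pH 7.2, 100 mM KCl, 10 mM MgCl2, 0.05% BSA, 0.01% Tween-20; cpd pinned; ADP 130 uM final; 45 min RT; Kinase-Glo Plus 10 min; luminescence endpoint.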
An asterisk follows results filed as active; ? = inconclusive; . = no result given; + = active, no number; [ ] = another dose, or the depositor's remark. Sampled rows, rich in hits. Any-hit rate of the full collection: about 7.7%. Unless noted, the call rests on the fitted dose curve; in most records, active means well fitted curve in the direction sought with a large enough effect; inconclusive means small, poorly fitted or top-dose-only effect, or another doubt; inactive means no such curve, though single readings can be large; an effect the other way counts as inactive or inconclusive. On the % scale 0 is the no-effect control and ±100 the full control effect.

SMILES | FMDV inh | HCMV antiviral | RE007 growth inh | FBPA Giardia inh | Sm TGR block | TbPYK inhibitor
COc1ccc(-c2n(Cc3ccccc3)c3ccccc3[n+]2Cc2ccccc2)cc1 | ? | -98.0* | 11.1% | -4.9% | . | 2.8%
CSc1nsc(SCC(=O)NC2CCCCC2)n1 | 19.9% | 63.3 | 4.4% | 4.2% | -11.4% | -4.3%
Cc1ccc([C@@H]2C[C@H]3[C@@H](CN2S(=O)(=O)c2ccc(C)cc2)C(=O)C[C@@H](c2ccccc2)N3S(=O)(=O)c2ccc(C)cc2)cc1 | -11.4% | -12.1 | -1.4% | . | . | -1.7%
N=c1n(Cc2ccc(Cl)cc2)c2ccccc2n1CC(O)COc1ccccc1 (stereo not given) | ? | -102.4* | 11.1% | 0.8% | 0.0% | -2.4%
CS(=O)(=O)c1ccc(Cl)c(NC(=O)CCl)c1 | 25.1µM* | -2.2 | 1.6% | -8.9% | 6.31µM* | 5.5%
COc1ccc2c(O)c(-c3c(C)cc(C)cc3C)c(=O)[nH]c2c1 | -17.0% | -62.6* | 10.3% | . | . | -10.4%
O=C(Nc1ccccn1)c1ccc(S(=O)(=O)c2ccc(Cl)cc2)cc1 | 0.0% | -63.6* | 9.2% | -2.8% | -4.7%[57.1 µM] | 3.1%
CC(C)Cn1c(-c2ccc(Br)o2)n[nH]c1=S | -6.6% | -20.9 | -2.2% | 8.1% | 1.6% | 3.98µM*
Oc1ccccc1-c1cc(-c2cccc(F)c2)n[nH]1 | 17.6% | 211.6 | ? | 0.9% | -14.7% | 1.2%
Cc1ccc(NC(=S)Nc2cc(-c3ccccc3)[nH]n2)cc1Cl | 1.5% | -71.9* | -5.2% | -0.8% | 0.2% | 0.7%
O=C(CSc1n[nH]c(-c2ccccn2)n1)Nc1ccc(Cl)cc1 | -16.4% | -95.6* | 8.8% | ? | -20.2% | -4.1%
O=C(Nc1ccccn1)c1ccc2nc(-c3ccccc3)c(-c3ccccc3)nc2c1 | . | . | . | -4.5% | . | .
COc1ccc(-c2nc3ccccc3s2)cc1NC(=O)c1ccccc1OC | 38.4% | 49.5 | . | . | 9.7% | 0.5%
CCOc1ccccc1NC(=O)CSC1=Nc2ccccc2C2=NC(CC(=O)NC3CCCCC3)C(=O)N12 (stereo not given) | -14.9% | -32.8 | . | . | 1.1% | -7.9%
CC(=O)/C(N=Nc1cc2c(cc1[N+](=O)[O-])OCCO2)=C(\C)O | -4.6% | 18.7 | 77.0% | -0.2% | 9.4% | ?
O=C(Cc1n[nH]c(=O)c2ccccc12)OCc1c(Cl)cccc1Cl | -1.7% | -67.6* | -12.3% | 1.3% | 18.7% | 1.3%
Cc1csc(CN(C)C(=O)CC2C(=O)NCCN2Cc2ccc(Cl)c(F)c2)n1 (stereo not given) | -1.5% | + | -8.6% | -15.3% | 44.7µM* | -7.9%
Cc1ccc(OCC(O)Cn2c(=N)n(Cc3ccccc3)c3ccccc32)cc1 (stereo not given) | 0.0% | -74.2* | 23.5% | -0.2% | -10.2% | 11.2%
Cn1nc(C(=O)NCc2ccc(F)cc2)c2ccccc2c1=O | -14.8% | 53.6 | 3.7% | 0.6% | 0.0% | 0.2%
C/C(=N\NS(=O)(=O)c1ccc([N+](=O)[O-])cc1)c1c[nH]c2ccccc12 | 25.3% | 44.0 | -8.2% | -30.2% | -35.4% | -7.9%
Nc1ncnc2c(C3OC(CO)C(O)C3O)c[nH]c12 (stereo not given) | 0.0% | -97.5* | ? | . | . | 6.6%
CN1CCN(c2ccc(S(C)(=O)=O)cc2[N+](=O)[O-])CC1 | 1.8% | 1.1 | -3.5% | 21.9% | -8.5% | -8.6%
COc1ccccc1N1CCN(C(=O)c2cn(C)c3ccc(S(=O)(=O)N(C)C4CCCCC4)cc3c2=O)CC1 | -10.0% | 17.0 | . | . | 3.8% | 2.2%
Cc1cccc(NC(=O)c2ccc3oc(=O)c(S(=O)(=O)c4ccc(F)cc4)cc3c2)c1C | 31.6µM* | 46.3 | . | . | 16.3% | -1.0%
CCCN1C(C(=O)c2ccccc2)=C(OC(=O)COc2ccc(C)cc2)c2ccccc2S1(=O)=O | 0.2% | -91.5* | . | . | 10µM* | 0.9%
SMILES | FMDV inh | HCMV antiviral | RE007 growth inh | FBPA Giardia inh | Sm TGR block | TbPYK inhibitor
O=C1NC(=O)C(=Cc2ccco2)C(=O)N1 | -4.1% | 1.7 | 12.2% | . | . | ?
CC(=O)N1CCN(Cc2ccc(Cl)nc2)CC1 | -8.0% | -78.2* | -13.3% | 2.6% | -0.4% | -2.1%
O=c1c2ccccc2nc(/C=C/c2ccccc2O)n1-c1ccccc1O | . | -98.3* | . | -2.7% | -19.1% | .
COC(=O)CC(=O)CC(NS(=O)(=O)c1ccc(C)cc1)c1ccccc1 (stereo not given) | . | 62.6 | . | . | . | .
Oc1ccc2ccccc2c1CN1CCN(c2ccccc2)CC1 | -12.8% | 33.6 | 6.3% | -13.4% | 2.82µM* | 2.3%
NCCCn1cnc2ccccc21 | -6.5% | -0.2 | 17.2% | -1.1% | 35.5µM* | -1.7%
C=C(C)C1(O)OC(=O)C=C1OC (stereo not given) | -2.2% | -17.2 | -8.8% | 0.3% | 6.31µM* | -7.4%
Cc1ccc(S(=O)(=O)Nc2ccc(Br)cc2C(NCC(=O)O)c2ccccc2)cc1 (stereo not given) | -19.4% | -0.9 | 7.2% | 18.6% | 0.3% | -0.5%
Cn1nccc1NC(=O)Nc1cccc(Cl)c1Cl | -8.8% | ? | -7.3% | 13.7% | 12.7% | -2.2%
Cc1cc(NCc2ccccn2)n2nc(C)c(-c3ccccc3)c2n1 | -6.7% | -83.2* | -13.8% | 0.1% | 0.6% | 3.0%
c1nc(SSc2ncnc3nc[nH]c23)c2[nH]cnc2n1 | -24.8% | 15.6 | -1.0% | . | . | 3.55µM*
CCc1ccc(C(=O)c2cn(Cc3ccccc3)c3cc(OC)c(OC)cc3c2=O)cc1 | -27.3% | -64.9* | . | . | -2.4% | -0.3%
COc1cccc(NC(=O)c2csc3c2CCCCC3)c1 | 22.2% | 81.1 | . | . | -0.6% | -4.1%
CN(C)C(=O)Oc1c(Cl)cc(Cl)c2cccnc12 | -20.5% | -35.5 | 26.6% | 0.2% | . | -0.8%
CCCCCc1ccc(CC(=O)Nn2c(C)nc3ccccc3c2=O)cc1 | . | -68.7* | 70.9% | 9.9% | 2.3% | -5.2%
COc1ccc(N2C(=O)CC(Nc3ccc(N4CCOCC4)cc3)C2=O)c(OC)c1 (stereo not given) | 15.3% | 22.6 | 0.4% | -23.8% | 28.2µM* | -11.9%
